High-throughput results (PubChem)
Only some compounds are listed: those with a hit (about 3.5% of all), similar ones and a draw of the others.
GPR151 activ: activates the human receptor GPR151; PathHunter beta-arrestin GPR151 cells, luminescence; hit rate 1% among 650,000; activation, % at 11.2 µM; Q8TDV0; in the data active means activation above about 4.9%;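 further: 0% = median of compound wells and 100% = cells with positive control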
TEAD-YAP inh: TEAD-YAP interaction inhibition; HEK-TIYL cells, TEAD-Gal4/YAP UAS-luciferase luminescence; inhibition, % at 9.12 µM; hit rate 1.4% among 640,000; in the data active means inhibition above about 32%;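 further: 0% = median of test compound wells and 100% = reference inhibitor wells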
MITF primary: human MITF inhibition, primary screen; hit rate 0.91% among 650,000; inhibition, % at 2.6 µM; AlphaScreen MITF homodimerization, bead proximity signal; O75030; AID 1259374; in the data active means inhibition above about 50%;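 further: 0% = vehicle wells with protein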
FBW7 activator: activators of human E3 ligase FBW7. Q969H0. AlphaScreen FBW7–phospho-cyclin E peptide binding, activator screen. normalized activity (activation), % at 26.1 µM. hit rate 0.13% among 650,000. AID 1259310; in the data active means normalized activity above about 1.9%;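 further: purified mutant Fbw7 with reduced substrate affinity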
Target sequence (Q969H0 whole entry, looked up): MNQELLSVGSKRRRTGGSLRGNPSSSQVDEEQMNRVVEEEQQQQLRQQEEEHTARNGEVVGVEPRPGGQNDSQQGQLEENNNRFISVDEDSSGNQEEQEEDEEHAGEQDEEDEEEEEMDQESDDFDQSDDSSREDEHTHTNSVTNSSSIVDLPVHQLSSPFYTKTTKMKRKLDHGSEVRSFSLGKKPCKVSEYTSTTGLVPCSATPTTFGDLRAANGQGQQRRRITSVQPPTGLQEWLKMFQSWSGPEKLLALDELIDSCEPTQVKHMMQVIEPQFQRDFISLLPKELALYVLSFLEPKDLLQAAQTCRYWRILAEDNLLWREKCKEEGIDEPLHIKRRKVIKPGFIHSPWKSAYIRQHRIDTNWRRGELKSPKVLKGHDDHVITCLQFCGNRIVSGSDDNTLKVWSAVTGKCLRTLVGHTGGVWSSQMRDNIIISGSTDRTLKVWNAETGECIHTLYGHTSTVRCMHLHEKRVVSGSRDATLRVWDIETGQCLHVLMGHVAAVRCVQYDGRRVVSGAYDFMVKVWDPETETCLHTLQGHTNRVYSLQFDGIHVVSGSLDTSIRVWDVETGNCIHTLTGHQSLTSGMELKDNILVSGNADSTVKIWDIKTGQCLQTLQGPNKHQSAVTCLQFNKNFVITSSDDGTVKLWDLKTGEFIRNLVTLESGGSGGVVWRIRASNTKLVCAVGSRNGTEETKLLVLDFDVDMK
GPR151 confirm: human GPR151 activation, confirmation screen. shares compounds with GPR151 activ. GPR151 PathHunter beta-arrestin cells, luminescence, 90 min; % of EA-reagent control over plate median. activation, % at 11.2 µM. 6,700 tested, under 10 active. AID 1508609;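 active means mean percent activation across replicates above the confirmation screen cutoff of 4.91%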
GPR119 ag: counter-screen for GPR151 activators: effect on human GPR119; shares compounds with GPR151 activ; GPR119 PathHunter beta-arrestin cells, luminescence, 90 min; 0 = compound-well median, 100 = enzyme-acceptor control; activation, % at 11.2 µM; hit rate 0.3% among 6,700; AID 1508611;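 active means mean percent activation in the counterscreen above 29.09%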;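 further: counterscreen on off-target GPR119 to flag nonselective hits from the GPR151 activator screen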
An asterisk follows results filed as active; · = no result shown.

SMILES	GPR151 activ	TEAD-YAP inh	MITF primary	FBW7 activator	GPR151 confirm	GPR119 ag
Nc1c(C(=O)O)[nH]c(=O)[nH]c1=O	5.1*	4	18	0	0	-8
C=CCN1C(=O)c2oc3ccccc3c(=O)c2C1c1cccc([N+](=O)[O-])c1 (stereo not given)	5.8*	-8	-19	0	0	-3
COCC(=O)N1CCN(Cc2csc(-c3ccccc3)n2)CC1	1	-31	14	0	·	·
COc1ccccc1CC(=O)NCCn1nc(-c2ccco2)ccc1=O	0	-8	-17	0	·	·
CCCC(=O)ON1C(=O)c2cccc3cccc(c23)C1=O	5.5*	-3	20	0	0	14
Oc1[nH]c(=S)sc1/C=C1\C=Nc2ccc(Br)cc21	6.0*	-6	-9	0	0	6
COc1ccc(CC2(C)OC(c3ccncc3)=NN2C(C)=O)cc1 (stereo not given)	1	10	4	0	·	·
Cc1sc(NC(=O)CN2CCCC2)nc1-c1ccc2c(c1)CCN2C(=O)CC(C)(C)C	1	-18	26	0	·	·
O=C(COc1ccc(Cl)cc1)Nc1ccc(Br)cn1	1	-15	9	0	·	·
Cc1nn(-c2ccccc2)c(Cl)c1C(=O)Nc1nnc(COc2ccccc2)s1	5.5*	11	0	0	2	8
CN(Cc1c(C(=O)N2CCCC2)nc2sccn12)CC(O)c1ccccc1 (stereo not given)	5.8*	10	7	0	1	4
COc1ccc(C(C)=O)cc1CSc1nc2ccccc2c(=O)n1CCc1ccc(OC)c(OC)c1	6.9*	-5	-9	0	0	6
COc1cccc(/C(C)=N/NS(=O)(=O)c2ccc(Cl)cc2)c1	5.3*	-2	-23	0	1	18
CCC(Oc1ccccc1)c1nnc(NC(=O)Cc2ccccc2)s1 (stereo not given)	28*	4	17	0	0	-11
COc1ccc(C2C(C(N)=O)=C(C)Nc3ncnn32)cc1OC (stereo not given)	5.1*	-3	3	0	1	10
Cc1ccc(NC(=O)CCc2nnc3ccc(N4CCC(C)CC4)nn23)cc1	5.0*	3	-24	0	0	-5
Cc1ccc(-c2nnc(-c3ccc(C)c([N+](=O)[O-])c3)o2)cc1	0	-9	14	0	·	·
Cc1cccc(-c2nc(CS(=O)CC(=O)N3CCCC3)c(C)o2)c1 (stereo not given)	8.2*	7	14	0	-2	-13
CCCCc1nnc2sc(NC(=O)c3ccc(F)cc3)nn12	5.6*	1	-11	0	0	-7
O=C(NCc1cccnc1)c1cccc(Nc2ccc3ncccc3c2)n1	5.3*	2	-4	0	0	1
CCN(CC)C(=O)C(NS(=O)(=O)c1ccc2c(c1)CCC(=O)N2)c1ccccc1 (stereo not given)	-1	5	14	0	·	·
COc1ccccc1NC(=O)c1c(NCc2ccncc2)sc2c1CCC(C)C2 (stereo not given)	1	-1	-2	0	·	·
CCOc1ccc(C)cc1S(=O)(=O)n1cnc2ccccc21	5.8*	46*	3	0	0	-4
COc1cc(-c2nc(-c3ccccc3)c(-c3cccs3)[nH]2)cc(OC)c1OC	5.0*	-3	-5	0	-1	-5
CN(C)c1cccc(Nc2nc(NCCO)c3ncn(-c4ccsc4)c3n2)c1	-2	8	17	0	·	·
SMILES	GPR151 activ	TEAD-YAP inh	MITF primary	FBW7 activator	GPR151 confirm	GPR119 ag
O=C(CCc1nnc(-c2ccsc2)o1)N1CCCCC1CCc1ccccn1 (stereo not given)	6.5*	-21	11	0	1	2
CC(=O)N1CCN(c2ccc(NC(=O)c3ccccc3)cc2)CC1	-1	-49	38	0	·	·
Cc1ccc(S(=O)(=O)NCCOC23CC4CC(CC(C4)C2)C3)cc1C	1	-11	-15	0	·	·
CCN(c1ccccc1)S(=O)(=O)c1ccc(NC(=O)Nc2ccccc2)cc1	0	18	3	0	·	·
COc1cccc(C(=O)N=c2sc3cc(F)ccc3n2C)c1OC	6.6*	67*	-19	0	0	10
COc1cc(C(=O)Nc2cccc([N+](=O)[O-])c2)cc(OC)c1OC	1	-1	11	0	·	·
CC(C)Cc1ccc(C#N)c(SC2CC(=O)N(c3ccccc3)C2=O)n1 (stereo not given)	7.5*	-33	-7	0	0	-2
Cn1c2ccccc2c(=O)c2c(=O)n(CCc3ccccc3)c(-c3ccco3)nc21	9.4*	-2	-12	0	0	-5
COc1ccc(N2CCN(CC(O)COc3ccccc3C(C)=O)CC2)cc1 (stereo not given)	5.9*	9	15	0	0	8
CCOC(=O)c1cnc2c(ccc3ccccc32)c1NCCCCCO	0	3	-8	0	·	·
Cc1ccc(C(=O)[C@H]2[C@@H]3C4COC(O4)C(=O)[C@H]3[C@@H]3c4ccccc4C=CN23)cc1 (stereo not given in full)	-1	-8	-3	0	·	·
N#Cc1ccccc1NC(=O)c1ccc(S(=O)(=O)N2CCCC2)cc1	1	-5	5	0	·	·
O=C(CCc1nnc(Cc2ccc3c(c2)OCO3)o1)NCCCC1CCCC1	6.9*	-2	0	0	-1	-1
CCCN(CCC)CCCNC(=O)C(=O)Nc1ccc(C)cc1	0	3	5	0	·	·
COc1ccc(S(=O)(=O)NCc2ccncc2)cc1OC	5.4*	8	-25	0	1	-6
C=CCOc1ccc(C(=O)N(Cc2nc(-c3ccc(OC)c(OC)c3)no2)C(C)C)cc1	12*	0	12	0	-1	6
Cn1ncc(Cl)c1C(=O)NC(=S)NNS(=O)(=O)c1ccccc1	-1	3	9	1	·	·
CCS(=O)(=O)NCCc1sc(-c2ccccc2)nc1C	2	-22	4	0	·	·
Cc1nn(-c2ccccc2)c(C)c1N1CCN(C(=O)c2cc(-c3ccco3)on2)CC1	1	-20	-1	0	·	·
COCCNS(=O)(=O)c1ccc(OC)c(I)c1	9.4*	3	-10	0	1	9
Cc1ccccc1S(=O)(=O)Cc1ccc(C(=O)NC2CCCCC2)o1	7.1*	13	6	0	0	-9
Cc1cccc(C(=O)Nc2sccc2C#N)c1	-1	-22	-10	0	·	·
CCOC(=O)C1CCN(C(=O)C(C)(C)Oc2ccc(Cl)cc2)CC1	5.7*	-2	-1	0	0	7
CC(C)(C)c1ccc(C(=O)Nc2ncc(Cc3ccc(F)cc3)s2)cc1	2	7	-2	0	·	·
O=C(COc1ccc(Cl)cc1)Nc1ccc(Cl)cn1	0	-31	14	0	·	·
